Assay [1] concerns the target Cellular tumor antigen p53 (Homo sapiens) (UniProt P04637). Description: Primary qHTS for small molecule compounds that upregulate eGFP-tagged delta133p53alpha (in N-terminal) cells. (AID 2060322).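 For activation: series mostly up to about 56 µM; 0% = DMSO vehicle and 100% = reference activator.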 Note: nearly all actives have a fitted effect of over 75% in size. Note: potency is the fitted concentration of half-maximal effect. The following applies: NCI-H358 eGFP-delta133p53alpha fluorescence, 24 h; activation: hits give high values. A digest of the protocol:
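NCI-H358 cells pre-induced 24 h with 10 ng/ml doxycycline to express N-terminal eGFP-delta133p53alpha, then dosed 24 h at 37C without doxycycline; fixed, Hoechst-stained, GFP intensity by laser scanning cytometry, normalized to DMSO (0%) and 57.5 uM 5-azacytidine (100%).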
(In general: Quantitative high-throughput screening tests each substance at several concentrations.)

Assay [2] addresses Aldehyde dehydrogenase, mitochondrial (Homo sapiens) (UniProt P05091). Kind of assay: qHTS for Inhibitors of the Aldehyde Dehydrogenase Family (ALDH2) Primary screen (AID 2061308).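 Note: plate controls were vehicle for no effect and reference inhibitor for full effect; nearly all actives have a fitted effect of over 55% in size.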
For assay [3], the target named is Retinaldehyde dehydrogenase 3 (Homo sapiens) (UniProt P47895). Description: qHTS for Inhibitors of the Aldehyde Dehydrogenase Family (ALDH1A3) Primary screen (AID 2061315).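 Note: plate controls were DMSO vehicle for no effect and reference inhibitor for full effect.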

The structures appear in SMILES notation. Records with an inconclusive call do not appear. Values without a mark were called inactive. Activity calls are given as the source filed them. Calls come from the whole dose curve; as a rule, active = well fitted curve in the direction sought with a large enough effect; inconclusive = small, poorly fitted or top-dose-only effect, or another doubt; inactive = no such curve, though single readings can be large; an effect the other way counts as inactive or inconclusive.

The values below come from PubChem BioAssay (NCATS).

Sequence of Cellular tumor antigen p53 (Homo sapiens) (P04637 whole entry, looked up): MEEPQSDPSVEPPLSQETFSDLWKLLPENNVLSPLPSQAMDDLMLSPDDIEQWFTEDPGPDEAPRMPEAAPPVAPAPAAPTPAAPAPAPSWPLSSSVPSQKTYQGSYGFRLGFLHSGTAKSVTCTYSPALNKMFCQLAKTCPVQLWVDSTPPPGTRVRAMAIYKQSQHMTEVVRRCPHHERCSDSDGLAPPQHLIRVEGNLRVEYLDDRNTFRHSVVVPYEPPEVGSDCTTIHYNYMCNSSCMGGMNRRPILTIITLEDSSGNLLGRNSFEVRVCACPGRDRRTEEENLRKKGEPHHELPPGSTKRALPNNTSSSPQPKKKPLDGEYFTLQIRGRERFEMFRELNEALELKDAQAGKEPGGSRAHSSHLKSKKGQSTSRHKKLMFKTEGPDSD

`CC(=O)[C@H]1CC[C@H]2[C@@H]3CC=C4C[C@@H](OS(=O)(=O)O)CC[C@]4(C)[C@H]3CC[C@]12C`: the activation in assay [1] was -4.33%. For the same molecule, the Potency result in assay [2] and in assay [3] was “inactive” each time.

For `CC(=O)N[C@H]1[C@H](O[C@H]2CC[C@]3(C)C4CC=C5[C@@H]6CC(C)(C)CC[C@]6(C(=O)O)[C@H](O)C[C@@]5(C)[C@]4(C)CC[C@H]3C2(C)C)O[C@H](CO)[C@@H](O)[C@@H]1O` (stereo partly drawn), the activation in assay [1] was 9.82%. For the same molecule, the Potency result in assay [2] and in assay [3] was “inactive” each time.

Consider `CN1C(=O)c2ccccc2-n2c(nc3ccccc3c2=O)[C@@]12O[C@H]2c1ccccc1`, for which the activation in assay [1] is 13%. The Potency result in assay [2] and in assay [3] was “inactive” each time.

As for `C=C1C(=O)O[C@H]2[C@H]1[C@@H](OC(=O)C(C)CO)C[C@@]1(C)[C@H](O)CCC(=O)[C@H]21` (stereo partly drawn), the activation in assay [1] was -11.5%. Further, the Potency entry in assay [2] and in assay [3] was “inactive” in each case.

Consider `CN1[C@@H]2CC[C@H]1CC(NC(=O)n1c(=O)[nH]c3ccccc31)C2` (stereo partly drawn), for which the activation in assay [1] is -9.21%. The Potency entry in assay [2] and in assay [3] was “inactive” throughout.

As for `C[C@@H]1C[C@H]2[C@@H]3CCC4=CC(=O)C=C[C@]4(C)[C@@]3(F)[C@@H](O)C[C@]2(C)[C@@]1(O)C(=O)COP(=O)(O)O`, in assay [1], the activation was -5.67%. For the same molecule, the Potency entry in assay [2] and in assay [3] was “inactive” throughout.

Take `C/C=C(/C)C(=O)O[C@@H]1C[C@@H](OC(=O)CC(C)C)C2(C)C3C(=O)C=C(C)C2C3C1(C)C` (stereo partly drawn): in assay [1], the activation is -29%. Further, the Potency entry in assay [2] and in assay [3] was “inactive” each time.

Consider `C=C1C(=O)O[C@H]2[C@H]1[C@@H](OC(=O)/C(C)=C\C)C[C@]1(C)O[C@@H]1[C@H]1O[C@H]1C(=C)[C@H]2O`, for which the activation in assay [1] was -10.7%. Besides, the Potency result in assay [2] and in assay [3] was “inactive” throughout.

As to `O=C(O)Cc1nn(Cc2nc3cc(C(F)(F)F)ccc3s2)c(=O)c2nccnc12`, in assay [1], the activation is -6.33%. Further, the Potency entry in assay [2] and in assay [3] was “inactive” throughout.

Turning to `COc1ccc(/C=C/C(N)=O)cc1OC`, in assay [1], the activation was 2.68%. The Potency result in assay [2] and in assay [3] was “inactive” each time.

`O=C(/C=C/c1ccc(O)cc1)O[C@@H]1C[C@@](O)(C(=O)O)C[C@@H](O)[C@@H]1O`: the activation in assay [1] was 3.82%. The Potency result in assay [2] and in assay [3] was “inactive” in each case.

As to `CC(=O)OC(C)(C)/C=C/C(=O)[C@](C)(O)C1[C@H](O)C[C@@]2(C)[C@@H]3CC=C4[C@@H](C[C@H](O[C@@H]5O[C@H](CO)[C@@H](O)[C@H](O)[C@H]5O)C(=O)C4(C)C)[C@]3(C)C(=O)C[C@]12C` (stereo partly drawn), in assay [1], the activation is -10.7%. In addition, the Potency entry in assay [2] and in assay [3] was “inactive” each time.

Turning to `C[C@H](NC(c1cccc2[nH]c(=O)c(=O)[nH]c12)P(=O)(O)O)c1ccc(Br)cc1` (stereo partly drawn), the activation in assay [1] is -12.3%. Besides, the Potency result in assay [2] and in assay [3] was “inactive” throughout.

For `CC(C)C1(O)NC(=O)C(CC2(O)c3ccccc3N3C(=O)C(C)(C)NC32)n2c1nc1ccccc1c2=O` (stereo not drawn), the activation in assay [1] was -3.05%. In addition, the Potency entry in assay [2] and in assay [3] was “inactive” each time.

For `CC1(C)CC[C@]2(C(=O)O)CC[C@]3(C)C(=CCC4[C@@]5(C)C[C@@H](O)[C@H](O)[C@](C)(CO)C5CC[C@]43C)[C@@H]2[C@@H]1O` (stereo partly drawn), the activation in assay [1] was 12.5%. For the same molecule, the Potency result in assay [2] and in assay [3] was “inactive” throughout.

As for `CC(C)=CCC[C@](C)(O[C@@H]1O[C@H](CO)[C@@H](O)[C@H](O)[C@H]1O)[C@H]1CC[C@]2(C)[C@@H]1[C@H](O)CC1[C@@]3(C)CC[C@H](O)C(C)(C)C3[C@@H](O[C@@H]3O[C@H](CO)[C@@H](O)[C@H](O)[C@H]3O[C@@H]3OC[C@@H](O)[C@H](O)[C@H]3O)C[C@]12C` (stereo partly drawn), the activation in assay [1] is -15.3%. Also, the Potency entry in assay [2] and in assay [3] was “inactive” throughout.

`CN1CCN(Cc2ccc(-c3cnc4[nH]cc(-c5ccc6[nH]ccc6c5)c4c3)cc2)CC1`: the Potency in assay [1] is 23.9 µM (active). Also, the Potency result in assay [2] and in assay [3] was “inactive” in each case.

`N#Cc1ccc(N2N=C3c4ccc(C(=O)O)cc4CC[C@@H]3[C@@H]2C2CCCC2)cc1Cl`: in assay [1], the activation was -25%. The Potency result in assay [2] and in assay [3] was “inactive” throughout.

As for `COc1ccc(-c2ccccc2)cc1NS(=O)(=O)c1cc(Cl)cc(Cl)c1O`, the activation in assay [1] is -8.33%. Besides, the Potency entry in assay [2] and in assay [3] was “inactive” each time.

For `C[C@H](Oc1ccc(S(C)(=O)=O)cc1C(=O)N1CCN(c2ncc(C(F)(F)F)cc2F)CC1)C(F)(F)F`, the activation in assay [1] is 4.46%. For the same molecule, the Potency entry in assay [2] and in assay [3] was “inactive” in each case.

Turning to `C/C=C(/C)C(=O)OC1CC(C)(C)CC2C3=CCC4C5(C)CCC(O[C@@H]6O[C@H](C(=O)O)[C@@H](O)[C@H](O)[C@H]6O[C@@H]6O[C@H](CO)[C@H](O)[C@H](O[C@@H]7OC[C@H](O)[C@H](O)[C@H]7O[C@@H]7O[C@H](CO)[C@@H](O)[C@H](O)[C@H]7O)[C@H]6O)C(C)(C)C5CCC4(C)C3(C)C(O)C(O)C12CO` (stereo partly drawn), the activation in assay [1] was 0.893%. Also, the activity change, negative = inhibition in assay [2] was -0.94% [at 11.2 µM]; in assay [3], -6.72% [at 11.2 µM].

Consider `CC(C)C(C(=O)N(C)C(C)C(N)=O)N(C)C(=O)C1CCCN1C(=O)/C=C/C=C/C(O)C(C)O` (stereo not drawn), for which the activation in assay [1] is -23.7%. The Potency result in assay [2] and in assay [3] was “inactive” each time.

In the case of `CC1CCC2C(C)(C)C(O)CCC2(C)C12Cc1c(O)cc3c(c1O2)CN(C(CCC(N)=O)C(=O)O)C3=O` (stereo not drawn), the activation in assay [1] is -13.7%. Further, the Potency entry in assay [2] and in assay [3] was “inactive” each time.

`C=C(C=O)[C@]1(O)C[C@@]2(C)C(=CC1=O)C=C[C@H](OC(=O)/C=C/C=C/[C@H](C)CC)[C@@H]2C`: the Potency in assay [1] is 4.65 µM (active). For the same molecule, the Potency result in assay [2] and in assay [3] was “inactive” throughout.

Take `COC1OC(=O)C2=C1C1(C)CCCC(C)(C)C1CC2O` (stereo not drawn): in assay [1], the activation is -8.04%. The Potency entry in assay [2] and in assay [3] was “inactive” each time.

For the molecule `CC1(C)CC2C(O)C3=C(CC(C)(O)C2C1)C(=O)OC3` (stereo not drawn), the activation in assay [1] is -6.87%. In addition, the Potency result in assay [2] and in assay [3] was “inactive” throughout.
